Hits are enriched below; roughly 6.6% of the tested compounds scored in any of these assays.
MCF10A rerep: induces DNA re-replication in MCF 10a normal breast cells; MCF 10A DNA re-replication, Hoechst nuclear intensity, 48 h; Potency, µM (highest dose often 46.1 µM), for the others: at the highest dose activity, positive = re-replication, hits mostly activators; hit rate 2.9% among 350,000; AID 624296; further: % of control where 0% means no effect; nearly all actives have a fitted effect of over 50% in size
KB-3-1 tox: kills parental KB-3-1 adenocarcinoma cells; KB-3-1 viability, CellTiter-Glo ATP luminescence, 72 h; Potency, µM (doses to about 46.1 µM), most hits filed as cytotoxic; hit rate 1.4% among 400,000; further: on the % scale 0 is the no-effect control and ±100 the full control effect; nearly all actives have a fitted effect of over 60% in size
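Luminescent ATP read-out (CellTiter-Glo) measures survival of drug-naive KB-3-1 cells after 72 h compound exposure at 37 °C. Titration series was screened from lowest to highest concentration, with DMSO vehicle plates as background controls.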
TSG101-PTAP inh: blocks PTAP/TSG101 interaction to inhibit HIV-1 budding. Fluorescence polarization, FITC-PTAP peptide / Tsg101 binding. Potency, µM (top dose mostly 115 µM), inactives show at the highest dose activity change, negative = inhibition, most hits filed as inhibitors. 340,000 tested, under 10 active. AID 493005; active means well fitted inhibition curve with a large enough effect in the main read-out, with a control signal flat, not every such curve was filed as active; inconclusive means small, poorly fitted or top-dose-only effect, or effect the other way, or a change in a side signal; inactive means no such curve, though single readings can be large or run the other way; further: % of control where 0% means no effect
Target sequence (Q99816 whole entry, looked up): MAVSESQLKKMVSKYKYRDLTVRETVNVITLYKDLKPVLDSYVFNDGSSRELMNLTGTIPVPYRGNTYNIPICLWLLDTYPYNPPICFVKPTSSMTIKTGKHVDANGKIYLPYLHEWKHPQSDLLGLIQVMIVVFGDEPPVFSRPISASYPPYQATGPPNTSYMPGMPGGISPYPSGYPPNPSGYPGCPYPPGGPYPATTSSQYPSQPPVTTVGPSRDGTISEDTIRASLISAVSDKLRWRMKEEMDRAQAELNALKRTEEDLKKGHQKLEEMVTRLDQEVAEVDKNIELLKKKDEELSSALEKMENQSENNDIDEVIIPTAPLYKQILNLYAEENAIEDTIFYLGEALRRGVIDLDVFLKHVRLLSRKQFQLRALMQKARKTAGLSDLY
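FP read-out: FITC-PTAP peptide, 50 nM final, binding Tsg101 binding domain, 10 uM final; 20 min, r.t.; 10 mM HEPES pH 7.5, 0.15 M NaCl, 0.01% Tween 20, 3 mM EDTA, 0.1 mM TCEP.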
RGS4 inh: blocks human RGS4-accelerated GTP hydrolysis; P49798; Transcreener GDP fluorescence polarization, RGS4-accelerated GTP hydrolysis; Potency, µM (doses to about 114 µM), for the others: at the highest dose activity change, negative = inhibition, usual class: inhibitors; hit rate 0.039% among 390,000; further: on the % scale 0 is the no-effect control and ±100 the full control effect; nearly all actives have a fitted effect of over 75% in size
Target sequence (P49798 whole entry, looked up): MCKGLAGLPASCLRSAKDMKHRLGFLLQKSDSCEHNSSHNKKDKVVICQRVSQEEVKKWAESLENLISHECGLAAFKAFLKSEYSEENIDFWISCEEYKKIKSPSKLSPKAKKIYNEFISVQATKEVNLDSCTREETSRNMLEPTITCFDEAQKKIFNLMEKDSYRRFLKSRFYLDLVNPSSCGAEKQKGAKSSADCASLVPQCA
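MLSMR compounds (23 nl, pin-transferred) preincubated 10 min at room temperature with a 500nM (2x) first reagent, then RGS4 at 900nM (2x) plus Transcreener GDP mix added; fluorescence polarization (620/688 nm) read before and after 90 min at 30 °C.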
SW480 rereplic: inducers of DNA re-replication in SW480 colon cancer cells | SW480 DNA re-replication, Hoechst DNA content imaging, 48 h | Potency, µM (top dose mostly 46.1 µM), for inactives: top-dose re-replication activation, actives largely listed as activators | hit rate 1.8% among 340,000; further: % of control where 0% means no effect; nearly all actives have a fitted effect of over 55% in size
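SW480 cells exposed to compounds for 48 hr at 37 C, 5% CO2, then Hoechst-stained 40 min. Nuclear DNA content imaged by fluorescence scanning (405 nm excitation, 500-530 nm emission); re-replication scored as increased high-intensity nuclei.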
KB-V1 MDR tox: kills drug-selected multidrug resistant KB-V1 cells. KB-V1 MDR cells viability, CellTiter-Glo, 72 h. Potency, µM (top dose mostly 46.1 µM), usual class: cytotoxic. hit rate 3.4% among 400,000; further: on the % scale 0 is the no-effect control and ±100 the full control effect; nearly all actives have a fitted effect of over 60% in size
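qHTS viability screen in drug-selected KB-V1 MDR cells: 72 h compound treatment at 37 degrees C, ATP luminescence end point.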
* hit, by the source's call; [ ] = remark or other dose. Unless noted, the call rests on the fitted dose curve; in most records, active means well fitted curve in the direction sought with a large enough effect; inconclusive means small, poorly fitted or top-dose-only effect, or another doubt; inactive means no such curve, though single readings can be large; an effect the other way counts as inactive or inconclusive. Potency means the concentration at half of the fitted maximal effect.

Cc1ccc2nc(N/N=C/c3ccco3)cc(C)c2c1 was read as MCF10A rerep 16µM*, KB-3-1 tox inactive, TSG101-PTAP inh -2%, RGS4 inh -23%, SW480 rereplic inconclusive and KB-V1 MDR tox inconclusive.
Screening COc1cc(CN2CCc3ccccc3C2)cc([N+](=O)[O-])c1O returned MCF10A rerep -2%, KB-3-1 tox inactive, TSG101-PTAP inh -5%, RGS4 inh 7%, SW480 rereplic -5% and KB-V1 MDR tox inactive.
`Cc1ccc(S(=O)(=O)C2(C(=O)N3CCCCCC3)CC2)cc1` gave MCF10A rerep -1%, KB-3-1 tox inactive, TSG101-PTAP inh -5%, RGS4 inh 21%, SW480 rereplic 0% and KB-V1 MDR tox 23µM*.
`Cc1ccc2c(c1)cc(CN(Cc1cccnc1)C(=O)NCc1ccccc1)c1nnnn12` gave MCF10A rerep 15%, KB-3-1 tox inconclusive, TSG101-PTAP inh -4%, RGS4 inh 0%, SW480 rereplic 8% and KB-V1 MDR tox 2.6µM*.
For CCn1ccc2c(OCC(=O)Nc3ccc(OC)cc3OC)cccc2c1=O the results were KB-3-1 tox inactive, RGS4 inh 8% and KB-V1 MDR tox inactive.
Screening CCOC(=O)N1CCc2c(sc3c2C(=O)NC(c2ccc(N(C)C)cc2)N3)C1 (configuration not stated) returned RGS4 inh -33%.
Screening Cc1cc(C(=O)Nc2c(C)nn(Cc3ccccc3Cl)c2C)no1 returned MCF10A rerep 3%, KB-3-1 tox inactive, TSG101-PTAP inh -4%, RGS4 inh 19%, SW480 rereplic -2% and KB-V1 MDR tox 21µM*.
`CC1CCCN(c2nc(-c3cccnc3)nc3scc(-c4ccccc4)c23)C1` (configuration not stated) gave MCF10A rerep 23µM*, KB-3-1 tox inactive, TSG101-PTAP inh 3%, RGS4 inh -4%, SW480 rereplic 1% and KB-V1 MDR tox inconclusive.
For Cc1cnccn1 the results were KB-3-1 tox inactive and KB-V1 MDR tox inactive.
Screening CC(=O)N1CCN(c2ccc(NCc3ccc(-c4ccc(Br)cc4)o3)cc2)CC1 returned MCF10A rerep 23µM*, KB-3-1 tox 9.2µM*, TSG101-PTAP inh 0%, RGS4 inh inconclusive, SW480 rereplic 13µM* and KB-V1 MDR tox inactive.
Screening COC(=O)c1cc(C(=O)c2ccc(Cl)cc2Cl)cn1C returned MCF10A rerep 0%, KB-3-1 tox inconclusive, TSG101-PTAP inh -4%, RGS4 inh -11%, SW480 rereplic -11% and KB-V1 MDR tox 13µM*.
`COc1cc(NC(=O)c2ccc3c(c2)OCO3)c2ncccc2c1` gave MCF10A rerep inconclusive, KB-3-1 tox inactive, TSG101-PTAP inh 0%, RGS4 inh inconclusive, SW480 rereplic -3%[9.22 µM] and KB-V1 MDR tox inactive.
Cc1cccc(Nc2ccccc2C(=O)OCC(=O)NCc2ccco2)c1C was read as MCF10A rerep inconclusive, KB-3-1 tox inconclusive, TSG101-PTAP inh -2%, RGS4 inh -28%, SW480 rereplic inconclusive and KB-V1 MDR tox 13µM*.
`Oc1cccc(Nc2c3ccccc3nc3ccccc23)c1` gave MCF10A rerep inconclusive, KB-3-1 tox inactive, TSG101-PTAP inh -1%, RGS4 inh -22%, SW480 rereplic 7% and KB-V1 MDR tox inactive.
CCn1c(SCC(=O)N2CCN(c3ccc(F)cc3)CC2)nc2ccccc2c1=O was read as MCF10A rerep -14%, KB-3-1 tox inactive, TSG101-PTAP inh -7%, RGS4 inh 25%, SW480 rereplic -6% and KB-V1 MDR tox inconclusive.
Screening CCC(c1nnnn1C(C)(C)CC)N(CCCN1CCOCC1)Cc1cc2cccc(C)c2[nH]c1=O (configuration not stated) returned MCF10A rerep inconclusive, KB-3-1 tox inactive, TSG101-PTAP inh -6%, RGS4 inh -32%, SW480 rereplic 30% and KB-V1 MDR tox inactive.
Cc1noc(Cn2c(=O)c3cc4c(cc3n(CC(=O)Nc3cccc(Cl)c3)c2=O)OCO4)n1 was read as KB-3-1 tox inactive, RGS4 inh 23% and KB-V1 MDR tox inactive.
`O=C1OCCN1c1ccccc1` gave MCF10A rerep -3%, KB-3-1 tox inactive, TSG101-PTAP inh -5%, RGS4 inh 1%, SW480 rereplic 0% and KB-V1 MDR tox inactive.
CSc1ccccc1C(=O)NCCSc1ccccc1 was read as MCF10A rerep 20%, KB-3-1 tox inactive, TSG101-PTAP inh 1%, RGS4 inh 12%, SW480 rereplic -2% and KB-V1 MDR tox 18µM*.
`COc1ccc(C(=O)Nc2ccc(Cl)cn2)cc1Cl` gave MCF10A rerep 18µM*, KB-3-1 tox inactive, TSG101-PTAP inh -9%, RGS4 inh -1%, SW480 rereplic inconclusive and KB-V1 MDR tox inactive.
`CCc1nc2ccccc2n2c(-c3ccccc3)c3c(=O)n(C)c(=O)n(C)c3c12` gave KB-3-1 tox inconclusive, RGS4 inh 5% and KB-V1 MDR tox inactive.
Screening CCOCCCn1c(=N)c(C(N)=S)cc2c(=O)n3cccc(C)c3nc21 returned MCF10A rerep inconclusive, KB-3-1 tox inconclusive, TSG101-PTAP inh -9%, RGS4 inh inconclusive, SW480 rereplic inconclusive and KB-V1 MDR tox 16µM*.
`O=C(C1CCC1)N1CCc2cc(S(=O)(=O)NCCc3ccccc3)ccc21` gave KB-3-1 tox inactive, RGS4 inh 25% and KB-V1 MDR tox inactive.
`O=C(Nc1ccccc1Cl)Nc1ccccc1Cl` gave MCF10A rerep -3%, KB-3-1 tox inactive, TSG101-PTAP inh -5%, RGS4 inh -7%, SW480 rereplic 15% and KB-V1 MDR tox inactive.
For CN1C2=NCCN2C(=O)c2cc(Cl)ccc21 the results were MCF10A rerep 3%, KB-3-1 tox inactive, TSG101-PTAP inh -5%, RGS4 inh -23%, SW480 rereplic inconclusive and KB-V1 MDR tox inactive.
Screening COc1ccc(S(=O)(=O)N2CCC(C(=O)NC3CC3)CC2)cc1 returned MCF10A rerep -1%, KB-3-1 tox inactive, TSG101-PTAP inh 0%, RGS4 inh -14%, SW480 rereplic -26% and KB-V1 MDR tox inactive.
Cc1ccc(O)c(C(=O)c2cc(C#N)c(=O)n(-c3nccs3)c2)c1 was read as MCF10A rerep 12µM*, KB-3-1 tox inconclusive, TSG101-PTAP inh inconclusive, RGS4 inh -34%, SW480 rereplic 14% and KB-V1 MDR tox inconclusive.
